# Laboratory results as given in PubChem BioAssay (Tox21).
# Where “and” joins values, the source holds several entries; their conditions need not be identical. Identical values can stand only once. Records with an inconclusive call do not appear. A call without a number means that no potency is given here. Calls of active or inactive are those of the source. Unless noted, calls follow the shape of the dose curve; as a rule, active = well fitted curve in the direction sought with a large enough effect in the repeat runs; inconclusive = weak or mixed curves; inactive = no such curve, though single readings can be large; an effect the other way counts as inactive or inconclusive.
# What was measured:
# [1] = target: Estrogen receptor beta (Homo sapiens) (UniProt Q92731); assay: qHTS assay to identify small molecule agonists of the estrogen receptor beta (ER-beta) signaling pathway (AID 1259377; active = well fitted activation curve with a large enough effect in the signal ratio in the repeat runs, not every such curve was filed as active; the % refers to the signal ratio)
# How it was run: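 Measured by fluorescence intensity from a B/G FRET beta-lactamase substrate (2 h, room temperature) in ER-beta-UAS-bla HEK293T cells treated with DMSO-dissolved compounds for 16 hr at 37C and 5% CO2.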
# [2] = target: Estrogen receptor beta (Homo sapiens) (UniProt Q92731); assay: qHTS assay to identify small molecule antagonists of the estrogen receptor beta (ER-beta) signaling pathway (AID 1259378; active = well fitted inhibition curve with a large enough effect in the signal ratio in the repeat runs, not every such curve was filed as active; the % refers to the signal ratio; also: potency is read from the fitted curve at half-maximal effect)
# How it was run: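 ER-beta-UAS-bla HEK293T cells in 2% charcoal-stripped FBS medium treated with compound plus 1nM final 17-beta-estradiol for 16 hr at 37C. Beta-lactamase reporter read by FRET substrate fluorescence after 2 hours at room temperature.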
# [3] = qHTS assay to identify small molecule agonists of the androgen receptor (AR) signaling pathway in the presence of an antagonist - cell viability counter screen (AID 1259379); also: nearly all actives have a fitted effect of over 25% in size; also: potency is read from the fitted curve at half-maximal effect
# How it was run: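 Cells: MDA-kb2 (MMTV-luc, AR and GR elements), 3,000/well, 5 hr settle. Added: nilutamide 3.0uM final, then compounds (15 conc.). Incubation: 16 hr, 37C, no CO2. Read-out: CellTiter-Fluor, 1 hr, fluorescence.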
# [4] = qHTS assay to identify small molecule agonists of the estrogen receptor beta (ER-beta) signaling pathway - cell viability counter screen (AID 1259380); also: nearly all actives have a fitted effect of over 30% in size; also: potency is read from the fitted curve at half-maximal effect
# How it was run: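 HEK293T ER-beta-UAS-bla; 2% CS-FBS; 6 hr pre-plate, 16 hr cpd at 37C/5% CO2; LiveBLAzer read first, then CellTiter-Glo 30 min RT, luminescence.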
# [5] = qHTS assay to identify small molecule antagonists of the estrogen receptor beta (ER-beta) signaling pathway - cell viability counter screen (AID 1259382); also: nearly all actives have a fitted effect of over 55% in size; also: potency is read from the fitted curve at half-maximal effect
# How it was run: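 Cells: ER-beta-UAS-bla HEK293T, 2,000/well, 2% CS-FBS, 6 hr settle. Cpd + E2 (1nM final), 16 hr, 37C/5% CO2. Bla FRET substrate 2 hr RT, then CellTiter-Glo 30 min RT, luminescence.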
# [6] = target: Estrogen receptor (Homo sapiens) (UniProt P03372); assay: qHTS assay to identify small molecule agonists of the estrogen receptor alpha (ER-alpha) signaling pathway in the presence of an antagonist (AID 1259383; calls by dose curve; also: nearly all actives have a fitted effect of over 15% in size; also: potency is read from the fitted curve at half-maximal effect; as to activation: top concentration of the series differs between compounds)
# How it was run: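 VM7Luc4E2, endog. ER-alpha + 4×ERE-luc; charcoal-stripped FBS, phenol red-free, 5 d; 24hr plating; +10.0nM ICI-182,780 (final); cpds 15 conc, 22hr, 37C/5% CO2; ONE-Glo luminescence.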
# [7] = qHTS assay to identify small molecule agonists or antagonists of the thyroid stimulating hormone receptor (TSHR) signaling pathway - wild type cell line counter screen (AID 1259384; calls by dose curve)
# How it was run: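 Wild-type Hek293 cells, 800/well, 18 h at 37C, then compound with Ro20-1724 for 30 min RT. cAMP by HTRF (cAMP-d2/anti-cAMP cryptate), 1 h RT, fluorescence read. 15 concentrations, triplicates.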
# [8] = target: Thyrotropin receptor (Homo sapiens) (UniProt P16473); assay: qHTS assay to identify small molecule antagonists of the thyroid stimulating hormone receptor (TSHR) signaling pathway (AID 1259385; calls by dose curve; also: nearly all actives have a fitted effect of over 20% in size; also: potency is read from the fitted curve at half-maximal effect)
# How it was run: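 TSHR-HEK293 cells (800/well) plated 18 h, then compounds with Ro20-1724 and TSH at 1.5 ng/mL final, 30 min at room temperature. cAMP quantified by HTRF (cAMP-d2/anti-cAMP-cryptate, 1 h); 15 concentrations in triplicate.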
# [9] = qHTS assay to identify small molecule agonists of the estrogen receptor alpha (ER-alpha) signaling pathway in the presence of an antagonist - cell viability counter screen (AID 1259386);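 also: series mostly up to about 92 µM; cells exposed to compounds for 22 h at 37 °C before the viability read; nearly all actives have a fitted effect of over 30% in size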
# How it was run: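 VM7Luc4E2, stripped-serum pre-culture 5 d; 24hr plating; +ICI-182,780 10.0nM final; cpds 15 conc, 22hr, 37C/5% CO2; CellTiter-Fluor added at 21hr, fluorescence 1hr later.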
# [10] = target: Progesterone receptor (Homo sapiens) (UniProt P06401); assay: qHTS assay to identify small molecule agonists of the progesterone receptor (PR) signaling pathway (AID 1346784; calls by dose curve; also: nearly all actives have a fitted effect of over 30% in size)
# How it was run: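 The screen uses PR-UAS-bla HEK 293T cells in charcoal-stripped serum (2%). Compounds are applied for 16 hr at 37C after a 6 hr pre-incubation, and reporter activity is detected with a FRET beta-lactamase substrate after 2 hr at room temperature.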
# [11] = target: Progesterone receptor (Homo sapiens) (UniProt P06401); assay: qHTS assay to identify small molecule antagonists of the progesterone receptor (PR) signaling pathway (AID 1346795; active = well fitted inhibition curve with a large enough effect in the signal ratio in the repeat runs, not every such curve was filed as active; the % refers to the signal ratio; also: potency is read from the fitted curve at half-maximal effect)
# How it was run: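 After 6 hr plating at 37C in 2% stripped-serum medium, PR-UAS-bla HEK293T cells got compounds, then 1 nM R5020. Sixteen hours later, LiveBLAzer substrate was applied for 2 hr at room temperature and fluorescence was recorded.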
# [12] = qHTS assay to identify small molecule antagonists of the progesterone receptor (PR) signaling pathway - cell viability counter screen (AID 1346798); also: series mostly up to about 92 µM; nearly all actives have a fitted effect of over 50% in size
# How it was run: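 Viability was determined by ATP-based luminescence (CellTiter-Glo) in PR-UAS-bla HEK293T cells cultured in 2% charcoal-stripped serum and incubated 16 hr with compounds under R5020 stimulation.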
# [13] = qHTS assay to identify small molecule agonists of the progesterone receptor (PR) signaling pathway - cell viability counter screen (AID 1346799; calls by dose curve; also: nearly all actives have a fitted effect of over 45% in size)
# How it was run: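 Viability was scored by ATP luminescence (CellTiter-Glo, 30 min, room temperature) in the same wells used for the reporter readout, after 16 hr compound exposure of PR-UAS-bla HEK293T cells.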
# [14] = qHTS assay to identify small molecule antagonists of the TGF-beta/Smad signaling pathway - cell viability counter screen (AID 1346824); also: nearly all actives have a fitted effect of over 50% in size
# How it was run: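 SBE-bla HEK 293T cells, incubated overnight, then compound plus 0.25 ng/mL TGF-beta1 (stock added) for 5 hr at 37 C. Viability was read in the same wells by CellTiter-Glo luminescence after 30 min at room temperature.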
# [15] = qHTS assay to identify small molecule agonists of the TGF-beta/Smad signaling pathway - cell viability counter screen (AID 1346829); also: top concentration of the series differs between compounds; nearly all actives have a fitted effect of over 45% in size
# How it was run: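 Here the cytotoxicity of library compounds is measured in SBE-bla HEK 293T cells treated for 5 hr, using CellTiter-Glo added to wells already read for the beta-lactamase reporter.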
# [16] = qHTS assay to identify small molecule agonists of the TGF-beta/Smad signaling pathway (AID 1346859; active = well fitted activation curve with a large enough effect in the signal ratio in the repeat runs, not every such curve was filed as active; the % refers to the signal ratio; also: series mostly up to about 77 µM)
# How it was run: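 Dual-wavelength fluorescence (460/530 nm emission) quantified beta-lactamase expression under the Smad binding element in HEK 293T cells following 5 hr compound treatment at 37 C.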
# [17] = target: Thyrotropin-releasing hormone receptor (Homo sapiens) (UniProt P34981); assay: qHTS assay to identify small molecule antagonists of the thyrotropin-releasing hormone receptor (TRHR) signaling pathway (AID 1346877; active = well fitted inhibition curve with a large enough effect in the repeat runs, not every such curve was filed as active; also: series mostly up to about 51 µM)
# How it was run: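 Intracellular calcium fluorescence, read kinetically every second over 3 min, reports TRH-evoked signalling in HEK293 cells carrying TRHR. Test compounds were added 5 min ahead of a 1 nM TRH challenge.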
# [18] = target: Thyrotropin-releasing hormone receptor (Homo sapiens) (UniProt P34981); assay: qHTS assay to identify small molecule agonists of the thyrotropin-releasing hormone receptor (TRHR) signaling pathway (AID 1346891; calls by dose curve;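 also: HEK293 cells expressing TRHR with calcium dye readout; series mostly up to about 58 µM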)
# How it was run: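 Kinetic fluorescence (3 min, 1 s intervals) reported intracellular calcium after compound transfer onto TRHR-Hek293 cells pre-loaded with dye for 2 h at 37 °C.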
# [19] = Human pregnane X receptor (PXR) small molecule agonists, qHTS cell viability counter screen (AID 1346977); also: nearly all actives have a fitted effect of over 50% in size; also: potency is read from the fitted curve at half-maximal effect
# How it was run: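 HepG2 cells stably carrying the PXR-Luc reporter are cultured with 5% charcoal-stripped FBS and treated with compounds for 24hr. CellTiter-Fluor is added at 23hr and fluorescence is read after 1hr.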
# [20] = target: Androgen receptor (Homo sapiens) (UniProt P10275); assay: qHTS assay to identify small molecule agonists of the androgen receptor (AR) signaling pathway in the presence of an antagonist (AID 1259381; calls by dose curve; also: nearly all actives have a fitted effect of over 15% in size)
# How it was run: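 MDA-kb2 cells, 3,000/well, rested 5hr at 37C/0% CO2 → nilutamide 3.0uM final or buffer → compounds, 15 conc. → 16hr at 37C → ONE-Glo, 30min RT → luminescence.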
# Chain of Estrogen receptor (Homo sapiens) (P03372 whole entry, looked up): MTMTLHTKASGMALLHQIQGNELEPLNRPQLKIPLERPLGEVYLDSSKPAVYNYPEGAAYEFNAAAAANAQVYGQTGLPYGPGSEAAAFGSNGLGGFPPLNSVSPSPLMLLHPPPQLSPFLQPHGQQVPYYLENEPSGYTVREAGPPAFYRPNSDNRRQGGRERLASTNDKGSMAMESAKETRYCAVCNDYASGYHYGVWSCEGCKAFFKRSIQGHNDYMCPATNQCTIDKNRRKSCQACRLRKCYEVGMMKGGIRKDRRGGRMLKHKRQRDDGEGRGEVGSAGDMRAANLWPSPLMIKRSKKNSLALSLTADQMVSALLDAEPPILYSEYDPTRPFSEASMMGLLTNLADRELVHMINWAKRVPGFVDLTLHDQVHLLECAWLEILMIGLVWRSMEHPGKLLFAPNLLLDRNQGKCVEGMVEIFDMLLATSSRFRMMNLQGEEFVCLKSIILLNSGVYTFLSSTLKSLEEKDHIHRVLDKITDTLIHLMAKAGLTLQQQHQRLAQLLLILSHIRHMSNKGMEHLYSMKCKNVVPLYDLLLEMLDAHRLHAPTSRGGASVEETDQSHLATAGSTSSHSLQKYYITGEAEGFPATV
# Chain of Thyrotropin receptor (Homo sapiens) (P16473 whole entry, looked up): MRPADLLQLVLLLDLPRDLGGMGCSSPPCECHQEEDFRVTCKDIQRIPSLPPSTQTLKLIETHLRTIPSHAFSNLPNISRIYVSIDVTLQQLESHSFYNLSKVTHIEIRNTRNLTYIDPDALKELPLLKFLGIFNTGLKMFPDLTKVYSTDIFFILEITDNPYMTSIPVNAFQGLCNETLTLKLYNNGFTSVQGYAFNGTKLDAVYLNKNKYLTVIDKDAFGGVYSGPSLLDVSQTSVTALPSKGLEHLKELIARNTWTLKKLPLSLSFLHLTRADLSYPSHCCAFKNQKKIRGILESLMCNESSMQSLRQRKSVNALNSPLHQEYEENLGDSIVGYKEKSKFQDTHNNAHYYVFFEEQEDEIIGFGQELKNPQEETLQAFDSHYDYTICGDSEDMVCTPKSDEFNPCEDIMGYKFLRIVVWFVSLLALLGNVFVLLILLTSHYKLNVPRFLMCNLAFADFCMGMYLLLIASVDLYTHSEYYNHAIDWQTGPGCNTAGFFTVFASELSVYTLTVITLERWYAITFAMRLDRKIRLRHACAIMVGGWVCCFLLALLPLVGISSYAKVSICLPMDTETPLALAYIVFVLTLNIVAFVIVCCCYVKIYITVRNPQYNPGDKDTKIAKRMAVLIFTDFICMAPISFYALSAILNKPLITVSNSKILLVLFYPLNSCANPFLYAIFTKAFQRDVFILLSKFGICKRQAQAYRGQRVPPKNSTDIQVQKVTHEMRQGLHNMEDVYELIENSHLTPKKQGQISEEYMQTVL
# Chain of Estrogen receptor beta (Homo sapiens) (Q92731 whole entry, looked up): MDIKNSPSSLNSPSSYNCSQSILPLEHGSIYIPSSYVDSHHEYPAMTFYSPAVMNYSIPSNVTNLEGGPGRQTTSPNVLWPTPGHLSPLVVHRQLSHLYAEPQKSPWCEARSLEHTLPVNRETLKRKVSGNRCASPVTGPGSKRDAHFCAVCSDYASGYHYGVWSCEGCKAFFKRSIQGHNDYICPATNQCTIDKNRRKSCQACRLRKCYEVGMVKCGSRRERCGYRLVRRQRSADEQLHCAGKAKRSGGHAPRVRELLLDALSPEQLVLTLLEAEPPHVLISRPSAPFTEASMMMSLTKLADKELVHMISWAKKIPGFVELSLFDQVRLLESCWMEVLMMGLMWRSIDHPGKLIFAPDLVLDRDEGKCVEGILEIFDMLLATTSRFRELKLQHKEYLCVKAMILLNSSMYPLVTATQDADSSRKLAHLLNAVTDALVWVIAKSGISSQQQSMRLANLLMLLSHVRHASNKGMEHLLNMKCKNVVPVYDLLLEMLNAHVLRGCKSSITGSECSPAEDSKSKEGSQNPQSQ
# Chain of Progesterone receptor (Homo sapiens) (P06401 whole entry, looked up): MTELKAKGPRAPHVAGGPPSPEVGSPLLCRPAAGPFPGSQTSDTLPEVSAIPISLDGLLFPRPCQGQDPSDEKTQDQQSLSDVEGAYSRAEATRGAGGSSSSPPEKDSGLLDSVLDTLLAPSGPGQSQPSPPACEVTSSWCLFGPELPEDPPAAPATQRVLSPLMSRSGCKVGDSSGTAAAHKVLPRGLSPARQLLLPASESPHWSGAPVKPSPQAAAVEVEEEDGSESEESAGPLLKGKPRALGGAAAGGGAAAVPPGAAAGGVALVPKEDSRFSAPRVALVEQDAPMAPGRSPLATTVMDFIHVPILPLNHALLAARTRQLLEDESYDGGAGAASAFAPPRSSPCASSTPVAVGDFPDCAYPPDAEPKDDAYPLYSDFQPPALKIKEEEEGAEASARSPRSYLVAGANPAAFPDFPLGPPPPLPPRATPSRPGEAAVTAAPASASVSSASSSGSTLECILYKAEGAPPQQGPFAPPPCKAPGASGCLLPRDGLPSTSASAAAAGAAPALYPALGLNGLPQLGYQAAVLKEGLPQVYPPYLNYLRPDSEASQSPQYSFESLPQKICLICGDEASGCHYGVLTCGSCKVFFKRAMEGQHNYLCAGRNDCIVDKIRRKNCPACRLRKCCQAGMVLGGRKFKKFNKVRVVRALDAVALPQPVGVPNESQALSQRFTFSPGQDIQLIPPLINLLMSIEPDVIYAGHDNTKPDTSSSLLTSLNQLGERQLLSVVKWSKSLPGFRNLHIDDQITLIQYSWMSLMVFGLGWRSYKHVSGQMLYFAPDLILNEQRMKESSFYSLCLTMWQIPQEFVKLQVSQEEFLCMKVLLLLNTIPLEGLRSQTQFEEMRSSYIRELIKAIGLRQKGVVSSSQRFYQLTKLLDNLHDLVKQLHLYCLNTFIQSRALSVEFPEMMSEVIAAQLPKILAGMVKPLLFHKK
# Chain of Thyrotropin-releasing hormone receptor (Homo sapiens) (P34981 whole entry, looked up): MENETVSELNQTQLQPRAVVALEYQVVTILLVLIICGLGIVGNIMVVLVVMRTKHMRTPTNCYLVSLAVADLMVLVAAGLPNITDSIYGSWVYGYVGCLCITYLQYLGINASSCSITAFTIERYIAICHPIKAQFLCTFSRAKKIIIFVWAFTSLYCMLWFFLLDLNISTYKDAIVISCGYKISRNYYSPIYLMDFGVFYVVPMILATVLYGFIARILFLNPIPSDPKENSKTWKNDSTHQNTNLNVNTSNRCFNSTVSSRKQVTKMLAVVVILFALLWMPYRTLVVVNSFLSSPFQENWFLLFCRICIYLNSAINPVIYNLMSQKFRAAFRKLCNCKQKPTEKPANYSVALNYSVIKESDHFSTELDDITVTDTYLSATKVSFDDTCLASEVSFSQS
# Chain of Androgen receptor (Homo sapiens) (P10275 whole entry, looked up): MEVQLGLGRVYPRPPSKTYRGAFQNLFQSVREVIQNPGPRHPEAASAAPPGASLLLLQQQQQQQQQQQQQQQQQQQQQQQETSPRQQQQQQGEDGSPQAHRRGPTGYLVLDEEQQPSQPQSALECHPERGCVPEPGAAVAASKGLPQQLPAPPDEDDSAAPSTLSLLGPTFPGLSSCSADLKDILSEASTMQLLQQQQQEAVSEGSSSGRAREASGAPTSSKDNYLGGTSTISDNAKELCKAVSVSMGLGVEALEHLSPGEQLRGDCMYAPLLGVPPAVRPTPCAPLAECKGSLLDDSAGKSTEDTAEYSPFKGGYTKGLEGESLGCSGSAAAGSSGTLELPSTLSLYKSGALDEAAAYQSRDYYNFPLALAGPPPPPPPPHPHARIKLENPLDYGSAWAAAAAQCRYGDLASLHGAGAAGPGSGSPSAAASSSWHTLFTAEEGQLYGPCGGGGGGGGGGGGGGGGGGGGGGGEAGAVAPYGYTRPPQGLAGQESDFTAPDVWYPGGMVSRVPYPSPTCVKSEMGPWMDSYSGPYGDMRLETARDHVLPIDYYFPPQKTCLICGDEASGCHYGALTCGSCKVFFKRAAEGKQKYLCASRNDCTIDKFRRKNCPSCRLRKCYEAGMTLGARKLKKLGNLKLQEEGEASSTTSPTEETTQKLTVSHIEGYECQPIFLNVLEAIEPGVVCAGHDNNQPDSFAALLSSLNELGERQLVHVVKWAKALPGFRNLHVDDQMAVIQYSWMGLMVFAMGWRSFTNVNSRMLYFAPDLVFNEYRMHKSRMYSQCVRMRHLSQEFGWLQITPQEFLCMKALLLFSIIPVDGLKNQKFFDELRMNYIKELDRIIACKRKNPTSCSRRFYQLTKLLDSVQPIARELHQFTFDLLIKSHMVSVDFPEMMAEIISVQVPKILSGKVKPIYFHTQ
Structure (SMILES),Potency [1],Potency [2],Potency [3],Potency [4],Potency [5],Potency [6],outcome [7],Potency [8],Potency [9],Potency [10],Potency [11],Potency [12],Potency [13],Potency [14],Potency [15],outcome [16],Potency [17],Potency [18],Potency [19],Potency [20]
CC(C)(COCC1CO1)COCC1CO1 (stereo not given),inactive,inactive,inactive,inactive,inactive,inactive,inactive,inactive,inactive,inactive,inactive,inactive,inactive,inactive,inactive,inactive,inactive,inactive,inactive,–
CC1(C)[C@H](C(=O)O[C@H](C#N)c2cccc(Oc3ccccc3)c2)[C@@H]1/C=C(\Cl)C(F)(F)F,inactive,inactive,inactive,inactive,inactive,–,inactive,inactive,inactive,inactive,–,inactive,inactive,inactive,inactive,inactive,inactive,inactive,inactive,–
c1ccc(OCC2CO2)cc1 (stereo not given),inactive,inactive,inactive,inactive,inactive,–,inactive,inactive,inactive,inactive,inactive,inactive,inactive,–,inactive,inactive,–,–,inactive,–
ClCCN1CCOCC1,inactive,inactive,inactive,inactive,inactive,inactive,–,inactive,–,inactive,inactive,inactive,inactive,inactive,inactive,inactive,inactive,inactive,inactive,–
CC1(C)C(/C=C(\Cl)C(F)(F)F)C1C(=O)OC(C#N)c1cccc(Oc2ccccc2)c1 (stereo not given),inactive,inactive,inactive,inactive,inactive,–,inactive,inactive,inactive,inactive,–,inactive,–,inactive,inactive,inactive,inactive,inactive,–,–
ClC(Cl)=C(Cl)Cl,inactive,inactive,inactive,inactive,inactive,–,inactive,inactive,inactive,inactive,–,inactive,inactive,inactive,inactive,inactive,inactive,inactive,inactive,–
CCc1ccccc1C,inactive,inactive,inactive,inactive,inactive,inactive,inactive,inactive,inactive,inactive,–,inactive,inactive,inactive,inactive,inactive,–,–,inactive,inactive
COc1ccc(OC)c(CC(C)N)c1 (stereo not given),inactive,inactive,inactive,–,inactive,inactive,–,inactive,inactive,inactive,inactive,inactive,inactive,inactive,inactive,inactive,inactive,inactive,inactive,–
Clc1ccc(C(c2ccccc2Cl)C(Cl)(Cl)Cl)cc1 (stereo not given),inactive,6.15 µM (active) and 8.02 µM (active),inactive,48.9 µM (active),inactive,–,–,–,inactive,inactive,4.51 µM (active),inactive,–,inactive,inactive,inactive,inactive,inactive,inactive,–
c1ccc2c(c1)OCC(C1=NCCN1)O2 (stereo not given),inactive,11.9 µM (active),inactive,–,inactive,inactive,inactive,inactive,–,inactive,–,inactive,inactive,inactive,inactive,inactive,inactive,inactive,26.6 µM (active),–
CC(C)CCCCCOC(=O)c1ccccc1C(=O)OCCCCCC(C)C,inactive,inactive,inactive,–,inactive,inactive,inactive,inactive,inactive,inactive,inactive,inactive,inactive,inactive,inactive,inactive,inactive,inactive,–,–
O=CC(Br)(Br)Br,inactive,inactive,30.5 µM (active),21.6 µM (active),–,inactive,inactive,–,–,inactive,inactive,inactive,inactive,–,–,inactive,–,–,43.1 µM (active),–
CN(C)CCc1c[nH]c2cccc(O)c12,inactive,inactive,inactive,inactive,inactive,–,–,–,inactive,inactive,–,–,–,inactive,inactive,inactive,–,–,–,–
OC(c1ccc(Cl)cc1)(c1ccc(Cl)cc1)C(Cl)(Cl)Cl,inactive,inactive,–,inactive,inactive,inactive,inactive,68.6 µM (active),inactive,inactive,–,–,inactive,–,inactive,inactive,–,–,inactive,–
c1ccc(Nc2ccc3ccccc3c2)cc1,inactive,54.2 µM (active) and 48.6 µM (active),inactive,68.2 µM (active),–,8.63 µM (active),inactive,inactive,inactive,inactive,–,inactive,inactive,inactive,inactive,inactive,inactive,inactive,inactive,–
CCCOCC(=Nc1ccc(Cl)cc1C(F)(F)F)n1ccnc1,inactive,17.2 µM (active),–,–,61.1 µM (active),–,inactive,inactive,–,–,–,–,–,inactive,inactive,inactive,inactive,inactive,61.1 µM (active),–
